Lassa entry inh: inhibitors of Lassa virus binding or cell entry; Lassa virus pseudotype entry inhibition, cell reporter; Potency, µM (highest dose often 37.9 µM), for the others: at the highest dose activity change, negative = inhibition, usual class: inhibitors; hit rate 1.2% among 300,000; AID 540256; calls by dose curve; tested in HEK293 cells; also: potency is read from the fitted curve at half-maximal effect; nearly all actives have a fitted effect of over 50% in size
HCMV antiviral: human cytomegalovirus inhibition; AID 1259415; hit rate 4.5% among 410,000; HFF cells, HCMV-luciferase reporter, 72 h; active compounds read low; activity change, negative = inhibition, % at 57.5 µM; in the data active = activity change below about -60%; inconclusive = no clear call, values can overlap the other calls; inactive = above about -39%
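Screen run at 2 compound doses on HFFs infected with reporter HCMV, MOI 1 PFU/cell. Luciferase activity from cell lysates at 72 h post infection gave inhibition relative to buffer-only and Salinomycin wells.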
Vaccinia mCherry: inhibitors of vaccinia virus infection (mCherry reporter signal). hit rate 0.63% among 310,000. AID 720579. Potency, µM (highest dose often 36.5 µM), inactives show top-dose activity change, negative = inhibition, most hits filed as inhibitors. Vaccinia virus mCherry reporter infection, fluorescence; calls by dose curve; tested in A549 cells; also: potency is read from the fitted curve at half-maximal effect; nearly all actives have a fitted effect of over 35% in size
VACV Venus inh: vaccinia inhibition (Venus reporter) | Potency, µM (series often up to 36.5 µM), without a hit: top-dose activity change, negative = inhibition, usual class: inhibitors | Vaccinia virus Venus reporter expression, fluorescence | AID 720580 | hit rate 0.46% among 330,000; calls by dose curve; tested in A549 cells; also: potency is read from the fitted curve at half-maximal effect; nearly all actives have a fitted effect of over 30% in size
Marburg entry inh: Marburg virus entry inhibition; Marburg virus pseudotyped entry inhibition, cell reporter; hit rate 1.8% among 300,000; AID 540276; Potency, µM (top dose mostly 37.8 µM), for inactives: at the top dose activity change, negative = inhibition, usual class: inhibitors; calls by dose curve; tested in HEK293 cells; also: potency is read from the fitted curve at half-maximal effect
HCV inhibitor: HCV inhibition; Huh7.5.1 HCVcc-Cre infection, luciferase reporter, 44 h; Potency, µM (doses to about 41.8 µM), for inactives: at the top dose activity change, negative = inhibition, usual class: inhibitors; hit rate 3.4% among 340,000; AID 651820; active = well fitted inhibition curve with a large enough effect; inconclusive = small, poorly fitted or top-dose-only effect, or another doubt; inactive = no such curve, though single readings can be large or run the other way; also: potency is read from the fitted curve at half-maximal effect
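1,000 cells/well; 4 h culture; + compound; + HCVcc-Cre (~0.5 moi); 44 h; luciferase substrate, RT 15 min; read 15 sec.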
The depositor's hits bear a star; [ ] = dose if it differs, or a comment. Rows were chosen to be rich in hits. Some 7.8% of all compounds tested hit in one or more screens of this group. % is scaled to controls: 0 for no effect and ±100 for the full control effect.

For Cc1oc2c(Cl)c(Cl)c(O)c(CN(C)C)c2c1C(=O)c1ccc(Cl)cc1 the results were HCMV antiviral -68.5* and HCV inhibitor inconclusive.
Screening CCN(Cc1ccccc1)C(c1ccc(C)cc1)c1nnnn1C(C)(C)CC (stereo not given) returned Lassa entry inh inconclusive, HCMV antiviral -23.1, Vaccinia mCherry -21.2%, VACV Venus inh -14.7%, Marburg entry inh inconclusive and HCV inhibitor 10µM*.
`COCCCn1c(SCc2ccccc2F)nc2c(sc3ccccc32)c1=O` gave Lassa entry inh inconclusive, HCMV antiviral -36.7, Vaccinia mCherry -4.3% and VACV Venus inh -6.4%.
For COc1ccc(N2CCN(C(=O)CCc3c[nH]c4ccccc34)CC2)cc1 the results were Lassa entry inh inconclusive, HCMV antiviral -8.5, Vaccinia mCherry -2.0%, VACV Venus inh -7.8%, Marburg entry inh -4.8%[46.1 µM] and HCV inhibitor -27.7%.
`CCCn1nnc2c(=O)oc3ccccc3c21` gave Lassa entry inh -11.6%, HCMV antiviral -5.3, Vaccinia mCherry inactive, VACV Venus inh -5.1%, Marburg entry inh 2.6% and HCV inhibitor 17.9%.
`Cc1ccc(C(=O)NC(=S)NNC(=O)c2ccccc2O)cc1` gave Lassa entry inh -26.9%, HCMV antiviral -81.0*, Vaccinia mCherry -9.6%, VACV Venus inh -5.2%, Marburg entry inh inconclusive and HCV inhibitor inconclusive.
CC(=O)c1c(C)[nH]c(C(=O)Nc2nccs2)c1C was read as Lassa entry inh inconclusive, HCMV antiviral 55.5, Vaccinia mCherry -2.6%, VACV Venus inh inconclusive, Marburg entry inh inconclusive and HCV inhibitor 10µM*.
`CCCCOc1ccc(C(=O)NCC(=O)NCC(c2cccs2)N2CCOCC2)cc1` (stereo not given) gave HCMV antiviral active and HCV inhibitor -1.7%.
Cc1nnc2c3ccccc3nc(Nc3ccccc3C(=O)O)n12 was read as Lassa entry inh -19.3%[46.1 µM], HCMV antiviral 3.2, Vaccinia mCherry -11.7%, VACV Venus inh -12.0% and Marburg entry inh -1.3%[46.1 µM].
COc1cc2c(cc1OC)C(c1ccc(-c3cc(Cl)ccc3Cl)o1)=NCC2 was read as Lassa entry inh inconclusive, Vaccinia mCherry -22.1%, VACV Venus inh -16.2%, Marburg entry inh inconclusive and HCV inhibitor inconclusive.
COc1ccc(CNC(=O)c2ccc(-c3nc(CSc4ccc(C)cc4)c(C)o3)cc2)cc1OC was read as Lassa entry inh 8.6%[46.1 µM], HCMV antiviral -5.7, Vaccinia mCherry -5.5% and VACV Venus inh 2.7%.
`N[C@](CC1c2ccccc2Oc2ccccc21)(C(=O)O)[C@H]1C[C@@H]1C(=O)O` gave Vaccinia mCherry -3.4% and VACV Venus inh -0.4%.
Screening NC(=Nc1nc(-c2ccccn2)cc2ccccc12)c1ccccn1 returned Lassa entry inh 0.562µM*, HCMV antiviral -100.8*, Vaccinia mCherry 0.316µM*, VACV Venus inh inconclusive, Marburg entry inh inconclusive and HCV inhibitor inconclusive.
`COCCCNc1nc(-c2ccncc2)nc2ccccc12` gave Lassa entry inh -19.9%, HCMV antiviral 13.9, Vaccinia mCherry -16.0%, VACV Venus inh -11.4%, Marburg entry inh inconclusive and HCV inhibitor 11.2µM*.
Cc1oc2ccc(O)c(CN3CCOCC3)c2c1C(=O)c1ccc(Cl)cc1 was read as Lassa entry inh inconclusive, HCMV antiviral -35.3, Marburg entry inh inconclusive and HCV inhibitor inconclusive.
`Cc1cc(NC(=O)CSc2nc(C(C)C)nc3ccccc23)no1` gave Lassa entry inh inconclusive, HCMV antiviral inconclusive, Marburg entry inh inconclusive and HCV inhibitor 12.6µM*.
Screening c1ccc2c(N3CCNCC3)cccc2c1 returned Lassa entry inh -9.3%, HCMV antiviral 15.7, Vaccinia mCherry -1.8%, VACV Venus inh -10.0%, Marburg entry inh 11.2µM* and HCV inhibitor inconclusive.
`CC(=O)Nc1ccc(CN2CCn3c(nnc3C(=O)NCC3CC3)C2)cc1` gave HCMV antiviral 2.6.
Screening COc1ccc2c(c1)c(C(C)=O)c(C)n2CCc1ccc(OC)c(OC)c1 returned HCMV antiviral -4.7 and HCV inhibitor inconclusive.
`CC(C)c1cccc(-c2csc(C(O)c3ccc(F)c(F)c3)n2)c1` (stereo not given) gave HCMV antiviral -69.8*, Vaccinia mCherry inactive and VACV Venus inh -10.5%.
Screening CC(=O)Nc1ccc(S(=O)(=O)N2CC3(C)CC2CC(C)(C)C3)cc1 (stereo not given) returned Lassa entry inh inconclusive, HCMV antiviral inconclusive, Vaccinia mCherry -3.7%, VACV Venus inh -6.6%, Marburg entry inh inconclusive and HCV inhibitor 0.1%.
`COc1cc(Br)cc(/C=N/NC(=O)Cc2ccccc2)c1O` gave Lassa entry inh 12.6µM*, HCMV antiviral -20.5, Vaccinia mCherry inconclusive, VACV Venus inh inconclusive, Marburg entry inh -18.4% and HCV inhibitor 12.6µM*.
`Cc1ccc(NC(=O)CN(C)S(=O)(=O)c2cccc3nsnc23)c(C)c1` gave Lassa entry inh -1.4%[46.1 µM], HCMV antiviral -15.0, Vaccinia mCherry -16.1%, VACV Venus inh -14.1% and Marburg entry inh -0.6%[46.1 µM].
Cc1ccc(Cc2c(C)nn(-c3nc(C)c(C(=O)N4CCCCC4C)s3)c2C)cc1 (stereo not given) was read as Lassa entry inh 2.3%[46.1 µM], HCMV antiviral 11.8, Vaccinia mCherry -1.3%, VACV Venus inh -5.7% and Marburg entry inh -21.8%[46.1 µM].
For CN1CCN(C(CNC(=O)C(=O)Nc2ccccc2C#N)c2ccc3c(c2)OCO3)CC1 (stereo not given) the results were Lassa entry inh -2.7%[46.1 µM], HCMV antiviral -11.5, Vaccinia mCherry -5.2% and VACV Venus inh -6.9%.
COc1cccc(C(=O)Nc2cc(NC(=O)c3cccs3)ccc2C)c1 was read as HCMV antiviral -74.6* and HCV inhibitor -15.5%.
Screening COc1cc(C2c3cc4c(cc3C3OC(=O)C2C3CO)OCO4)cc(OC)c1OC (stereo not given) returned HCMV antiviral -75.7*, Vaccinia mCherry -7.8% and VACV Venus inh inconclusive.
`COc1ccc(Cl)cc1C(=O)Nc1ccccc1N1CCN(C)CC1` gave Lassa entry inh -21.6%, HCMV antiviral 2.3, Vaccinia mCherry -14.5%, VACV Venus inh -26.4%, Marburg entry inh inconclusive and HCV inhibitor inconclusive.
For Cc1c(C(=O)N(C)CC2CCCN(C)C2)cnn1-c1nccc(-c2ccco2)n1 (stereo not given) the results were Vaccinia mCherry -16.4% and VACV Venus inh -9.0%.

Screening data as filed in PubChem.
